TRPV1 potentiator – HTS Assay for Compounds that Act as Potentiators of the Vanilloid Receptor 1; TRPV1-expressing cells, Fluo-8 calcium influx, capsaicin EC20 potentiation; potentiation, % at 8.33 µM; hit rate 0.02% among 320,000; AID 540277, 2011; in the data active means potentiation above about 80%; inconclusive means between about 30% and that limit; further: 0% is about no effect
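TRPV1-expressing cells were cultured overnight at 35.5C and loaded with Fluo-8 calcium dye for 40 to 90 min at room temperature. After a 10 s baseline, compound was added and calcium influx was read kinetically for 3 min (ex 480/em 520 nm).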
D1 ag – Allosteric Agonists of the Human D1 Dopamine Receptor: qHTS; hit rate 1% among 360,000; D(1A) dopamine receptor (Homo sapiens), P21728; activation, % at 2 µM; HEK293 T-REx D1 cells, calcium flux, agonist mode; in the data active means activation above about 30%; further: 0% is about no effect
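Inducible HEK293 T-REx D1 cells, force-coupled to calcium signalling, were plated at 4000 cells/well with tetracycline and held overnight at 30 C. After no-wash calcium dye loading, compound-evoked calcium rise over 180 s flagged agonists.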
D1 antagonist – Antagonist of Human D 1 Dopamine Receptor: qHTS | HEK293 TREx D1 cells, calcium flux, dopamine EC80; active compounds read low | activity change, negative = inhibition, % at 10 µM | hit rate 3.2% among 360,000; in the data active means activity change below about -30%; further: on the % scale 0 is the no-effect control and ±100 the full control effect
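Compound effects on dopamine-evoked calcium signalling were measured in tetracycline-induced HEK293 Trex D1 cells. Dopamine at EC80 followed a 180 s compound pre-read, and fluorescence was tracked kinetically for 180 s more.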
D1 potentiator – Potentiators of Human D1 Dopamine Receptor: qHTS; D(1A) dopamine receptor (Homo sapiens), P21728; AID 504651, 2011; hit rate 0.036% among 360,000; potentiation, % at 10 µM; HEK293 TREx D1 cells, calcium flux, dopamine EC20 potentiation; in the data active means potentiation above about 30%; further: 0% is about no effect
TRPV1 agonist – HTS Assay for Compounds that Act as Agonists of the Vanilloid Receptor 1 | Transient receptor potential cation channel subfamily V member 1 (Homo sapiens), Q8NER1 | TRPV1-expressing cells, Fluo-8 calcium influx, agonist mode | activation, % at 8.33 µM | hit rate 0.19% among 320,000; in the data active means activation above about 80%; inconclusive means between about 30% and that limit; further: 0% is about no effect
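Cells expressing TRPV1 were dye-loaded with Fluo-8 and read kinetically: 10 s baseline, 3 min after compound (agonist portion), then 2 min after EC20 capsaicin (allosteric enhancer portion). Calcium-bound dye fluorescence at 480/520 nm.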
* hit, by the source's call; ? = inconclusive; / = not tested or not shown; ! = not confirmed by another sample. The list is not random: actives were taken first. Their share in the collection is about 4.2%.

SMILES	TRPV1 potentiator	D1 ag	D1 antagonist	D1 potentiator	TRPV1 agonist
CS(=O)(=O)N1CCN(C/C=C/c2ccccc2)CC1	0.5	2.2	-4.2	-8.0	-2.6
CC(C)CN(C(=O)COC(=O)c1cccnc1Cl)c1c(N)n(Cc2ccccc2)c(=O)[nH]c1=O	-14.0	2.1	-34.9*	-8.7	3.7
COc1ccccc1N1CCN(C(=S)Nc2ccc(S(=O)(=O)N3CCOCC3)cc2)CC1	3.0	4.1	-15.2	-3.6	-4.9
CC(C)(C)C1CCc2nc(NC(=O)c3cccc(Cl)c3)sc2C1 (stereo not given)	/	1.5	0.3	5.5	/
COc1ccc(OC)c(NC(=O)N2CC3CCCN3c3ccccc32)c1 (stereo not given)	/	0.1	22.0	3.6	/
COc1ccc(C)cc1Nc1nc(N)c2ccccc2n1	29.6	1.9	-36.3*	-17.4	7.4
O=[N+]([O-])c1ccc(COc2ccccc2/C=N/O)cc1	9.4	4.4	-49.4*	-8.2	-4.7
O=C(Cc1c(F)cccc1Cl)N1CCOCC1	6.0	-0.8	-35.6*	-4.0	0.0
CCOC(=O)c1cccc(NC(=O)Cc2ccc(NC(=O)N3CCCCc4ccccc43)cc2)c1	/	7.5	-0.9	-4.6	/
Cc1cc2c(s1)c1cnn(Cc3c(F)c(F)c(C)c(F)c3F)c(=O)c1n2C	/	0.8	13.2	6.5	/
CCOC(=O)C1CCN(S(=O)(=O)c2ccccc2)CC1	-1.2	3.2	-10.4	-6.0	1.9
Cc1cc(OCc2cc(C(=O)N(C)C3CCOC3)no2)cc(C)c1Cl (stereo not given)	8.8	12.3	-47.3*	-3.5	82.5*
CCCCN(C(=O)c1oc2ccc(OCC)cc2c1C)c1c(N)n(CC(C)C)c(=O)[nH]c1=O	-1.8	0.5	-31.6*	-16.1	9.4
COc1ccc2c(c1)c1c(c(=O)n(-c3cccc(C)c3)c(=O)n1CC(=O)NCC1CCCO1)n2C (stereo not given)	/	-0.6	-9.9	-1.6	/
COc1ccc([N+](=O)[O-])cc1NC(=O)CCN1CCN(c2ccccc2OC)CC1	4.0	1.2	-46.4*	-13.8	-0.1
Cc1ccc(N2CCN(C(=O)c3cnc(N4CCCCC4)c4ccccc34)CC2)c(C)c1	/	1.6	4.7	-2.0	/
O=C(Nc1nc(-c2cc3ccccc3oc2=O)cs1)c1ccco1	5.6	-0.5	-63.7*	-8.0	5.5
COc1ccc(C2CCCN2C(=S)Nc2cccc(Cl)c2)cc1OC (stereo not given)	8.0	2.3	-2.4	0.7	6.4
CCOC(=O)c1cc2c(=O)n3ccccc3nc2n(CC(C)C)c1=NC(=O)COc1ccc(Cl)cc1	/	-0.7	-38.9*	-0.2	/
CCN(C(=O)CCc1nc(-c2ccc(OC)cc2)no1)c1cc(OC)ccc1OC	14.8	29.7	-49.0*	-4.5	-0.1
COC(=O)c1cc(NC(=O)c2sc3ncn(Cc4cccc(F)c4)c(=O)c3c2C)cc(C(=O)OC)c1	/	2.5	-3.0	-0.5	/
O=S(=O)(NCCCN1CCN(c2ccccc2F)CC1)c1cccc2cccnc12	/	2.7	-72.8*	-9.5	/
CC(C)CCN1CCN(Cc2cccn2-c2cccnc2)CC1CCO (stereo not given)	4.2	30.4*	34.0	-0.8	1.2
COc1ccc(CCNC(=O)CCn2c(=O)c3ccccc3n(CC(=O)Nc3ccc(C)cc3C)c2=O)cc1OC	/	0.8	-0.2	-0.8	/
COC(=O)c1cccnc1-n1c(=O)c2cccnc2n(CC(=O)Nc2ccccc2F)c1=O	/	-0.7	-3.9	0.5	/
SMILES	TRPV1 potentiator	D1 ag	D1 antagonist	D1 potentiator	TRPV1 agonist
COc1cc(NC(=O)C2CCN(c3nc4ccccc4nc3C(F)(F)F)CC2)cc(OC)c1	/	2.0	8.5	0.3	/
N#Cc1ccc(C[C@@H](NS(=O)(=O)c2ccc(C(=O)O)cc2)C(=O)O)cc1	/	1.8	-35.1*	-4.7	/
CCN(CC)CC(=O)N1c2ccccc2Sc2ccccc21	10.6	6.6	-25.5	1.4	-2.8
CCc1nn(CC(=O)NCCCN2CCOCC2)c(=O)c2cc3sccc3n12	21.6	0.9	-4.0	-4.4	-1.3
CC(=O)c1ccc(NC(=O)C(C)NCc2ccccc2Cl)cc1 (stereo not given)	-10.6	3.8	-35.8*	-5.8	13.6
O=C(CNS(=O)(=O)c1ccc(Br)s1)N1CCN(c2ccc(F)cc2)CC1	19.9	4.7	-51.4*!	-6.7	-6.0
COc1cc(NS(C)(=O)=O)ccc1Nc1c2ccccc2nc2ccccc12	-1.2	-1.8	-48.8*	-6.0	2.5
CC(C)c1cnc2c(c1SCC(=O)Nc1cccc([N+](=O)[O-])c1)c(=O)n(C)c(=O)n2C	/	-0.8	6.9	1.5	/
CN(C)S(=O)(=O)c1ccc(Cl)c(NC(=O)CN2CCN(Cc3ccc4c(c3)OCO4)CC2)c1	-2.6	10.2	-57.8*	-0.5	9.0
CCOC(=O)N1CCN(c2ccc(S(=O)(=O)N(Cc3ccccc3)Cc3ccccc3)cn2)CC1	0.0	27.1	-31.4*	-6.2	0.9
O=C(Cn1c(=O)n(Cc2ccc3c(c2)OCO3)c(=O)c2ccccc21)Nc1cccc(Cl)c1	/	6.5	-6.7	1.7	/
CCOC(=O)Nc1ccc2nc(Sc3ccc(Cl)cc3)sc2c1	4.7	7.2	-33.8*	-6.1	0.8
COc1ccc(S(=O)(=O)c2c(Nc3ccc(C)cc3)sc(C(=O)c3ccc4c(c3)OCO4)c2N)cc1	/	77.8*	-37.8*	5.2	/
CCC(Sc1nc(-c2ccccc2F)nc2c1Cc1c(CO)cnc(C)c1O2)C(=O)Nc1cc(C)ccc1C (stereo not given)	/	0.0	-4.1	4.2	/
O=C(CO/N=C/c1ccc(OC(F)F)cc1)NCc1cccs1	?	5.0	-1.3	-7.0	-1.3
Cn1cc(C2=C(c3ccc(Cl)cc3Cl)C(=O)NC2=O)c2ccccc21	-9.0	144.6*	22.8	1.8	?
Cc1ccc(-n2nc(C)c3c(C)c(CCC(=O)NCc4ccccc4Cl)c(C)nc32)cc1	/	0.8	-8.6	0.2	/
O=C(O)/C=C1\NC(=O)c2ccccc21	-2.2	2.9	-2.1	0.3	0.7
CCOC(=O)C1CCCN(S(=O)(=O)c2ccc3c(c2)oc(=O)n3C)C1 (stereo not given)	/	9.6	-17.4	5.6	/
CCOc1ccccc1CNC(=O)CCn1ccc2cc(S(=O)(=O)N3CCCCC3)ccc21	?	48.1*!	8.6	3.0	2.0
Cc1nccn1CCOc1ccccc1Cl	17.8	7.2	-34.5*	-7.4	4.1

Screening data (PubChem)
